Hits are enriched below; roughly 19% of the tested compounds scored in any of these assays.
TDP1 cell CPT – DT40-hTDP1 cell growth loss with CPT | chicken DT40 Tdp1-/-;hTDP1 cells + 20 nM CPT, ATP luminescence, 48 h | Potency, µM (highest dose often 46.2 µM), without a hit: top-dose activity change, negative = growth inhibition, usual class: inhibitors | hit rate 12% among 420,000 | AID 686979; further: potency means the concentration at half of the fitted maximal effect; nearly all actives have a fitted effect of over 55% in size
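Chicken DT40 Tdp1-/- cells complemented with human TDP1, 400 cells/well, exposed to compounds plus 20 nM camptothecin for at least 48 h at 37 C; viability read as ATP content by CellTiter-Glo luminescence.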
uPA generation – inhibitors of cell surface uPA generation | Potency, µM (doses to about 38.3 µM), inactives show at the highest dose activity change, negative = inhibition, usual class: inhibitors | cell surface uPA generation assay, qHTS | hit rate 0.31% among 330,000; active means well fitted inhibition curve with a large enough effect; inconclusive means small, poorly fitted or top-dose-only effect; inactive means no such curve, though single readings can be large or run the other way; tested in mouse RAW 264.7 cells; further: potency means the concentration at half of the fitted maximal effect; nearly all actives have a fitted effect of over 55% in size
TDP1 cell noCPT – qHTS for Inhibitors of human tyrosyl-DNA phosphodiesterase 1 (TDP1): qHTS in cells in absence of CPT; hit rate 15% among 420,000; DT40 Tdp1-/- hTDP1 cells, no CPT, ATP luminescence, 48 h; AID 686978, 2013; Potency, µM (series often up to 46.2 µM), for inactives: at the top dose activity change, negative = growth inhibition, hits mostly inhibitors; further: potency means the concentration at half of the fitted maximal effect; nearly all actives have a fitted effect of over 55% in size
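Growth kinetics read by CellTiter-Glo luminescence after ≥48 hr at 37 °C. Cells: DT40 Tdp1-/- stably carrying human TDP1, 400 per well, compound exposure in the absence of CPT (DMSO vehicle).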
HT1080 IDH1KD tx – kills HT-1080 cells with IDH1 knockdown | hit rate 2% among 360,000 | Potency, µM (series often up to 46.1 µM), for inactives: top-dose activity, negative = toxicity, actives largely listed as cytotoxic | AID 686971 | HT-1080 IDH1 knockdown viability, ATP luminescence, 48 h;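 further: potency means the concentration at half of the fitted maximal effect; 0% = DMSO wells and -100% = cell-free medium wells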
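Luminescent ATP read-out (CellTiter-Glo, 10 min at room temperature) after 48 h compound exposure at 37 °C gave viability of IDH1-knockdown HT-1080 cells. Activity was normalised to DMSO and cell-free wells, then fitted as concentration-response curves.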
HT1080NT lethal – kills 2HG-producing HT-1080-NT fibrosarcoma cells | HT-1080-NT fibrosarcoma viability, CellTiter-Glo ATP luminescence, 48 h | Potency, µM (top dose mostly 46.1 µM), inactives show at the top dose activity, negative = less viability, usual class: cytotoxic | hit rate 1.6% among 360,000;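 further: NT is the 2HG producing partner of a matched IDH1 knockdown line; potency means the concentration at half of the fitted maximal effect; 0% = DMSO-treated cells and -100% = media-only wells without cells; nearly all actives have a fitted effect of over 55% in size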
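Fibrosarcoma NT cells, 750 per well in 5% FBS RPMI, were exposed to compound for 48 hours. Viability: CellTiter-Glo luminescence.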
IL1B secr inh – inhibitors of inflammasome signaling (IL-1 beta secretion); THP-1 LPS/ATP IL-1B secretion, AlphaLISA, 16 h; stronger effect = lower value; hit rate 4.7% among 360,000; activity change, % at 57.5 µM; in the data active means activity change below about -50%; inconclusive means mostly about -30% to -49%
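Secreted IL-1B measured by AlphaLISA bead assay after 16 h compound exposure of THP-1 cells; compounds (final up to 57.5 uM) added 1 h before LPS (250 ng/mL) and ATP (1.25 mM) stimulation; lower signal means less secretion.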
* hit, by the source's call; ? = inconclusive; / = no result given; [ ] = remark or other dose. Unless noted, the call rests on the fitted dose curve; in most records, active means well fitted curve in the direction sought with a large enough effect; inconclusive means small, poorly fitted or top-dose-only effect, or another doubt; inactive means no such curve, though single readings can be large; an effect the other way counts as inactive or inconclusive. Unless noted, on the % scale 0 is the no-effect control and ±100 the full control effect.

SMILES | TDP1 cell CPT | uPA generation | TDP1 cell noCPT | HT1080 IDH1KD tx | HT1080NT lethal | IL1B secr inh
Cc1ccc(C(=O)NCCc2ccc(Cl)cc2)cc1-n1c(C)nc2cccnc21 | ? | / | 23.1µM* | / | / | /
COC(=O)C[C@H]1CC[C@H](NC(=O)c2cccc(F)c2)[C@@H](CO)O1 | 8.8% | / | 16.8% | 12.4% | ? | 0.0
C/C(=N\NS(=O)(=O)c1ccccc1)c1ccccc1 | -0.2% | -0.8% | 0.1% | 3.2% | 4.7% | 0.0
Cc1ccc(-c2csc(N=C(N)N)n2)cc1 | -21.1% | -0.6% | ? | ? | -14.4% | -60.8*
CC1(C(=O)NS(=O)(=O)C2CC2)CCN(C(=O)COCc2ccccc2)C1 (configuration not stated) | 6.5% | / | 4.2% | 13.8% | 1.8% | 28.3
O=C(NCC(c1ccc2c(c1)OCO2)N1CCOCC1)c1ccc(F)cc1 (configuration not stated) | -27.9% | / | -27.9% | / | / | /
O[Si](CCCN1CCCCC1)(c1ccc(F)cc1)C1CCCCC1 (configuration not stated) | ? | 23.4% | 25.9µM* | 20.6µM* | ? | ?
COc1ccc2c(COC(=O)c3n[nH]c4ccccc34)cc(=O)oc2c1 | ? | -2.7% | 20.6µM* | 14.9%[9.24 µM] | 7.4% | 0.0
Cc1ccc(N2CC(C(=O)Nc3ccc4c(c3)OCO4)CC2=O)cc1C (configuration not stated) | ? | 1.2% | -11.9% | -4.2% | -2.5% | 30.9
COc1cccc(C(=O)NC(=S)Nc2ccc(N3CCCC3)cc2)c1 | ? | 5.4% | 16.4µM* | 0.0%[9.24 µM] | -1.6% | -57.4*
COc1cccc(C(c2nnnn2C2CCCC2)N2CCN(C/C=C/c3ccccc3)CC2)c1OC (configuration not stated) | ? | / | ? | ? | ? | -16.4
CCOC(=O)c1cnc(-n2nc(C)cc2C)nc1Nc1ccc(OC)cc1 | 8.2µM* | 3.8% | 11.6µM* | -2.1% | -0.1% | -13.1
Cc1ccc(Cl)cc1N1CCN(C(=O)CCCn2c(=O)c3cccn3c3cccnc32)CC1 | ? | 17.9% | 29.1µM* | -2.0% | -0.6% | -9.4
COc1ccc(N2CCN(C(=O)CSc3nnc4n3C(C)(C)Cc3ccccc3-4)CC2)cc1 | ? | / | 20.6µM* | 1.6% | 5.7% | -12.6
COc1ccc(NC(=S)N(CCN2CCOCC2)Cc2cc3cc4c(cc3[nH]c2=O)OCCO4)cc1 | ? | -6.2% | -27.5% | -15.8% | -14.4% | -61.0*
Cc1ccc(C(=O)CSc2nnc(-c3ccccc3)n2-c2ccccc2)o1 | 11.2µM* | / | 10µM* | 7.3% | 12.7% | -5.5
CCN(CC1CCCO1)C(=O)CCc1nnc(CCc2ccccc2)o1 (configuration not stated) | -4.2% | / | -6.9% | 10.4% | 8.2% | -11.7
Cc1ccc(-c2nc(CSc3nc4ccccc4c(=O)n3CCO)cs2)cc1 | ? | -1.6% | 16.4µM* | -22.1% | -26.0% | -9.7
CCOc1ccc(CNC(=O)Cn2nc(C)n3cccc3c2=O)cc1 | -6.8% | / | -14.6% | / | / | /
COC(=O)C1CCN(S(=O)(=O)c2ccc(NC(C)=O)cc2)CC1 | -8.6% | 0.5% | -13.9% | 9.7% | 10.3% | -12.9
O=C(NNC(=S)NC(=O)c1ccco1)c1ccc(NC(=O)c2ccccc2)cc1 | 16.4µM* | 9.9% | 20.6µM* | -8.7% | -7.4% | 36.0
CCOC(=O)c1c(NC(=O)c2nc(SC(C)C)ncc2Cl)sc2c1CCCC2 | 5.2% | / | -11.0% | / | / | /
Cn1ncc2c1NC(c1ccc(F)cc1)SCC2=O (configuration not stated) | -12.5% | / | -27.3% | 4.2% | 4.4% | 5.9
CN(C)CCNC(=O)/C(=C/c1ccc(-c2ccc(Cl)cc2)o1)NC(=O)c1ccccc1 | ? | 7.1% | ? | -23.0% | -13.5% | -93.1*
CC(=O)c1cccc(NC(=O)C2(C)Cc3c(-c4cccc(C(F)(F)F)c4)ccnc3O2)c1 (configuration not stated) | 16.4µM* | / | 23.1µM* | ? | ? | -10.2
SMILES | TDP1 cell CPT | uPA generation | TDP1 cell noCPT | HT1080 IDH1KD tx | HT1080NT lethal | IL1B secr inh
Cc1cccn2c(CN3CCNC(=O)CC3)c(C(=O)N(C)CCc3ccccc3)nc12 | -4.0% | -1.1% | -10.6% | 1.5% | 3.6% | 17.4
COc1ccc(S(=O)(=O)Nc2cccc3c2O[C@H](CN(C)Cc2ccc(Oc4ccccc4)cc2)[C@@H](C)CN([C@H](C)CO)C3=O)cc1 | 16.4µM* | ? | 20.6µM* | -24.9% | -11.0% | -29.2
COc1ccc(-n2ccn(Cc3ccc(C)cc3)c(=O)c2=O)cc1OC | -5.6% | / | -0.2% | / | / | /
O=C(CN1CCN(c2ccccc2)CC1)NCc1ccc(F)cc1 | -5.6% | 6.0% | 5.6% | 16.6% | 4.1% | -16.6
O=C(NCc1ccccn1)Nc1cccc(Cl)c1 | -9.0% | 3.4% | -0.3% | 6.9%[9.24 µM] | -0.6% | -5.5
Cc1cccc(-c2nc(=S)c3c(o2)CCCC3)c1 | ? | / | ? | 21.9% | 15.5% | -1.6
N#Cc1cc2c(=O)n3ccccc3nc2n(-c2nnc(SCc3ccccc3F)s2)c1=O | -1.8% | / | -1.8% | / | / | /
O=C(c1ccc(-c2ccc([N+](=O)[O-])cc2)o1)N1CCCCCCC1 | 11.6µM* | ? | 10.3µM* | -5.2% | ? | -53.8*
COc1ccc(C(=O)Oc2ccc(C(c3c(C)[nH][nH]c3=O)c3c(C)[nH][nH]c3=O)cc2)cc1 | -9.6% | / | -14.6% | / | / | /
NS(=O)(=O)c1ccc(NC(=O)/C=C/c2ccccc2[N+](=O)[O-])cc1 | 3.6% | -0.9% | -17.1% | 2.1% | 2.5% | 27.4
CC1(C(=O)Nc2cccc(OC(F)(F)F)c2)Cc2c(-c3cccc(C(F)(F)F)c3)ccnc2O1 (configuration not stated) | ? | / | ? | ? | ? | 14.0

Screening results (PubChem BioAssay)
